From PubChem BioAssay AID1727 (National Center for Advancing Translational Sciences (NCATS), 2009)
The source made the active and inactive calls. Calls come from the whole dose curve; as a rule, active = well fitted curve in the direction sought with a large enough effect; inactive = no such curve, though single readings can be large or run the other way.

Target: Epidermal growth factor receptor (Homo sapiens) (UniProt P00533)
Assay: Assay for Inhibitors of the ERK Signaling Pathway using a Homogeneous Screening Assay: EGFR L858R Kinase Inhibition
Conditions: EGFR L858R kinase biochemical inhibition assay; series mostly up to 21.9 µM; activity, negative = inhibition: at the top concentration
Text: qHTS Assay for Inhibitors of the ERK Signaling Pathway using a Homogeneous Screening Assay
NIH Chemical Genomics Center [NCGC]
NIH Molecular Libraries Screening Centers Network [MLSCN]
Assay Submitter (PI): Dr. Wei Zheng, NCGC/NIH
The Ras/extracellular-signal-regulated kinase (ERK) mitogen activated protein (MAP) kinase signaling pathway (ERK1/2 cascade) plays is a key role in transmitting signals from the cell surface to the nucleus (Nishida and Gotoh 1993; Chang and Karin, 2001). The cascade is initiated by the small G-protein Ras, which recruits Raf […], where activation occurs. Alternatively, this pathway can be activated by elevating intracellular cAMP.
Activation of the ERK pathway is essential in increased cell division and cell survival. Sustained and constitutive activation of the ERK pathway, however, has been linked to uncontrolled cell proliferation, increased cell survival, and tumor progression. Thus, the ERK has been as an attractive target for cancer chemotherapy in the past few years (Sebolt-Leopold and Herrera, 2004). Given its physiological and pathological importance, assessment of ERK phosphorylation has been broadly performed in both basic research and drug discovery. Most assays for the measurement of ERK phosphorylation use the antibody-based detection methods, such as western blot and ELISA. These assays require multiple reagent additions with cell wash steps and are not suitable for high-throughput screening.
The current cell-based ERK phosphorylation assay was performed using AlphaScreen platform. AlphaScreen is a two bead-based proximity-dependent chemical energy transfer luminescent assay platform. The assay reagents (ERK SureFire(TM) kit) were supplied from TGR BioSciences (Australia). In the presence of specific antibodies, phosphorylated ERK will bring "donor" and "acceptor" beads to a proximity range (<200 nm), and subsequently lead a chemical luminescent reaction upon exciting donor beads with 680 nm laser. To validate pathway hits from the cell-based assay, enzyme assays consisting of EGFR tyrosine kinase, Raf and MEK were used as a means of deciphering the enzymes of target for the prioritized group of compounds derived from the HEK-293 cell based assay. The compounds were tested against significant members of the ERK signaling pathway EGFR and EGFR mutants (EGFR L858R, EGFR T790M, and EGFR L858R T790M). In order to establish the specificity of the prioritized compounds for EGFR and EGFR mutants, the compounds were also assayed against other important ERK signaling pathway enzymes, c-RAF and MEK-1.
NCGC Assay Protocol Summary:
The HTRF kinase assay (components supplied as kit by Cisbio) was chosen for the EGFR and EGFR mutant enzyme assays that applied the time resolved fluorescence resonance energy transfer (TR-FRET) principle. A peptide substrate is labeled with a biotin that can bind to XL665 labeled streptavidin and the anti-phosphoresidue antibody is labeled with Eu+. Upon phosphorylation of the substrate, the antibody binds to phosphorylated substrate that enables TR-FRET detection in homogenous assay format.
An HTRF Kinease TK assay kit (Cisbio, Bedford, MA) was used to develop the EGFR and EGFR mutant assays (Harbert et al., 2008. Harbert C, Marshall J, Soh S, Steger K. Development of a HTRF Kinase Assay for Determination of Syk Activity. Current Chemical Genomics. 1: 20-26. 2008). EGFR and EGFR mutants were obtained from Invitrogen. The assay buffer was composed of 50 mM HEPES (pH 7.0), 5 mM MgCl2, 5mM DTT, 0.1 % NaN3, 0.1 % BSA and 0.1 mM orthovanadate.
The HTRF assays were preformed according to the HTRF Kinease TK kit. Optimization for each enzyme was preformed in 384 well format (data not included). All reagents were dispensed into 1536 well plates.
(1) Enzyme, […] EGFR at 3 nM final
(2) Compound, 22 nl, Library Compounds in 0.128 to 10 mM titration series or control
(3) Reagent, 1.5 ul 10 uM ATP and 0.25 uM substrate final
(4) Incubation for 30 min, Ambient conditions
[…]

Chain of Epidermal growth factor receptor (Homo sapiens) (P00533 whole entry L858R, looked up): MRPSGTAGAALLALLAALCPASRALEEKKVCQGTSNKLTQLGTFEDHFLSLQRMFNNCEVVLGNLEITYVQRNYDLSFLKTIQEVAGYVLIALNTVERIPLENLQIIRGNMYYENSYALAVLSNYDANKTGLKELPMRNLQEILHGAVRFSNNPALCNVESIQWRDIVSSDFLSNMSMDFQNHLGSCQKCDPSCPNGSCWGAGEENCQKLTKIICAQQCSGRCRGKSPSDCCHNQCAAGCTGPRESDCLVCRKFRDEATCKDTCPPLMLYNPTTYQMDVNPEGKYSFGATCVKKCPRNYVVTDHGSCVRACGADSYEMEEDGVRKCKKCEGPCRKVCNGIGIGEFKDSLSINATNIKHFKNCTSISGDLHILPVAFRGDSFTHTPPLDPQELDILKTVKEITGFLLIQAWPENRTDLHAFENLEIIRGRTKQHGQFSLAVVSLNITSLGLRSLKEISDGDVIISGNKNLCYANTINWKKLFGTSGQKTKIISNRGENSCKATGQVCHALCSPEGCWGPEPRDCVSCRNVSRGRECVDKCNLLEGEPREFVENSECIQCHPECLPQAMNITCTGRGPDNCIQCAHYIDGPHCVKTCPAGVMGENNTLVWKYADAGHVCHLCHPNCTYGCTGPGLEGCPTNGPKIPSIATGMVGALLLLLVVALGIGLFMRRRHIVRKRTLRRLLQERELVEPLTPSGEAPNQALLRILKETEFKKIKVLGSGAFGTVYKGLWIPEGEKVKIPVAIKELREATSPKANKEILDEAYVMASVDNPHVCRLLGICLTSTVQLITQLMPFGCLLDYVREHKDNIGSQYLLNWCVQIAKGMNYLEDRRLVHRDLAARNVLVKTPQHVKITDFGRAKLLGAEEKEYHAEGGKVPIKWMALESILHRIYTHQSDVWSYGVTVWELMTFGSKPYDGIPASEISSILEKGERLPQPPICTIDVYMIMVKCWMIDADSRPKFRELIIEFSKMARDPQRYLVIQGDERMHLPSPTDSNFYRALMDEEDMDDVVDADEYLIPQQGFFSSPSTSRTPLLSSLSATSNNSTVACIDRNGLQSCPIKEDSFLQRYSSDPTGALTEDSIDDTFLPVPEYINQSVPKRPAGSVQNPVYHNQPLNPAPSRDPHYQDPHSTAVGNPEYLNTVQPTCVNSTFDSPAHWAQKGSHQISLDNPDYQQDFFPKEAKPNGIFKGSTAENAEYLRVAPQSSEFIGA

Structure (SMILES) | Potency | activity, negative = inhibition
Cc1ccc(NNc2c(C)nc3ccccc3nc2=O)cc1 | 3160 nM (active) | 
Cc1ccc2nc(=O)c(NNc3ccccc3)cnc2c1 | 631 nM (active) | 
CS(=O)(=O)CCNCc1nc(-c2ccc3ncnc(Nc4ccc(OCc5cccc(F)c5)c(Cl)c4)c3c2)cs1 | 50.1 nM (active) | 
N#C/C(=C(/N)Sc1ccc(N)cc1)c1ccccc1C(F)(F)F | inactive | 
CCN(CC)CCC(=O)Nc1cccc2c1C(=O)c1ccccc1C2=O |  | -11.8% (inactive)
CNc1cccc2c1C(=O)c1ccccc1C2=O |  | -2.12% (inactive)
O=C1c2ccccc2C(=O)c2c(NCCCN(CCO)CCO)cccc21 |  | -1.94% (inactive)
Cn1nc(-c2ccc(Cl)cc2)nc2c(=O)n(C)c(=O)nc1-2 |  | -1.74% (inactive)
O=C1c2ccccc2C(=O)c2c1cccc2N1CCCC1 |  | -7.13% (inactive)
O=C(Nc1nc(-c2ccccc2)cs1)c1ccc(N2CCOCC2)c([N+](=O)[O-])c1 |  | -3.33% [at 65.8 µM] (inactive)
CCn1c(=O)c2[nH]c(-c3ccccc3)nc2n(CC)c1=O |  | -11.3% (inactive)
Cn1nc(-c2ccccn2)nc2c(=O)n(C)c(=O)nc1-2 |  | 3.73% (inactive)
Cn1c(=O)[nH]c2nnc(-c3ccc(Cl)c(Cl)c3)nc2c1=O |  | -2.48% [at 65.8 µM] (inactive)
Cc1nc2ccccc2nc(=O)c1NNc1ccccc1 | 631 nM (active) | 
COc1ccc(C(=O)c2ccc(Cl)c([N+](=O)[O-])c2)cc1 |  | -9.07% (inactive)
CN(C)c1cccc2c1C(=O)c1ccccc1C2=O |  | 0.987% (inactive)
Fc1ccc(Nc2ncnc3sc4c(c23)CCC4)cc1F | 44.7 nM (active) | 
